PubChem BioAssay (Tox21)
Records with an inconclusive call do not appear. Activity calls are given as the source filed them. Unless noted, calls follow the shape of the full dose curve.

Experiments:
[1] = Nuclear factor erythroid 2-related factor 2/antioxidant responsive element (Nrf2/ARE) small molecule agonists: qHTS cell viability counter screen in human keratinocytes (AID 1919968; active = well fitted curve in the direction sought with a large enough effect in the repeat runs; an effect the other way counts as inactive or inconclusive; also: nearly all actives have a fitted effect of over 55% in size)
Method in brief: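 Stably transfected HaCaT (KeratinoSens), 1,500/well. Test agents in DMSO were applied for 23 h, 37 C/5% CO2. CellTiter-Fluor was incubated 1 h before the fluorescence read.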

[2] = Nuclear factor erythroid 2-related factor 2/antioxidant responsive element (Nrf2/ARE) small molecule agonists: luciferase reporter gene qHTS assay in human keratinocytes (AID 1919969); also: nearly all actives have a fitted effect of over 35% in size
[3] = target: Gonadotropin-releasing hormone receptor (Homo sapiens) (UniProt P30968); experiment: Human gonadotropin-releasing hormone receptor (GnRHR) small molecule agonists, calcium flux assay in GnRHR-HEK293 cells (AID 1920063); also: nearly all actives have a fitted effect of over 35% in size
Method in brief: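 Stable human GnRHR HEK293 line. 18 h plating, then calcium dye for 1 h at 37 C. Agonist-mode compound addition from DMSO stocks; fluorescence monitored 3 min.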

[4] = target: KiSS-1 receptor (Homo sapiens) (UniProt Q969F8); experiment: Human kisspeptin (KISS1R) small molecule agonists, calcium flux assay in KISS1R-HEK293 cells (AID 1920064; active = well fitted curve in the direction sought with a large enough effect in the repeat runs; an effect the other way counts as inactive or inconclusive)
Method in brief: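 After overnight (18 h) culture at 37 C/5% CO2, human KISS1R-HEK293 cells received calcium dye for 1 h, then test compound; emission at 540 nm (excitation 480 nm) was tracked for 3 min.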

[5] = G protein-coupled receptor (GPCR) small molecule agonists, calcium flux assay: HEK293 wild type cell line counter screen (AID 1920065)
Method in brief: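 Following 18 h incubation at 37 C/5% CO2, plates got calcium dye for 1 h; compounds, ATP or DMSO were then pinned in and fluorescence followed kinetically (480/540 nm).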

[6] = p53 small molecule agonists, cell-based qHTS assay with human liver microsomes (AID 1963577)
Method in brief: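 p53RE-bla cells, 4,000/well, compound added after 5 h, with human liver microsomes 0.5 mg/mL and NADPH 0.5 mg/mL final; 16 h at 37 C, then LiveBLAzer 2 h RT, fluorescence.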

[7] = p53 small molecule agonists, cell-based qHTS assay with rat liver microsomes (AID 1963578)
Method in brief: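 p53RE-bla cells, 4,000/well, pre-incubated 5 h, then given compounds plus rat liver microsomes (0.5 mg/mL final) and NADPH (0.5 mg/mL final). Incubation 16 h at 37 C; beta-lactamase reporter read by LiveBLAzer fluorescence after 2 h at room temperature.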

[8] = p53 small molecule agonists, cell-based qHTS assay with human liver microsomes: qHTS cell viability counter screen (AID 1963579); also: nearly all actives have a fitted effect of over 45% in size
Method in brief: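 p53RE-bla cells, 4,000/well, dosed 5 hours after plating, with human liver microsomes (0.5 mg/mL final) plus NADPH (0.5 mg/mL final), 16 hours at 37 C. Viability read as CellTiter-Glo luminescence after 30 min at room temperature.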

[9] = p53 small molecule agonists, cell-based qHTS assay with rat liver microsomes: qHTS cell viability counter screen (AID 1963580); also: nearly all actives have a fitted effect of over 45% in size
Method in brief: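 Cytotoxicity counter screen: intracellular ATP measured by CellTiter-Glo luminescence in the same wells as the beta-lactamase reporter read, on HCT-116 p53RE-bla cells exposed 16 h at 37 C to compounds with rat liver microsomes and NADPH, each 0.5 mg/mL final.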

[10] = p53 small molecule agonists, cell-based qHTS assay: qHTS cell viability counter screen (AID 1963581); also: nearly all actives have a fitted effect of over 45% in size
Method in brief: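 qHTS counter screen: 16 h compound exposure at 37 C of p53RE-bla HCT-116 cells (4,000 per well, seeded 5 h prior), cell viability by ATP luminescence.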

[11] = p53 small molecule agonists, cell-based qHTS assay (AID 1963582; active = well fitted activation curve with a large enough effect in the signal ratio in the repeat runs, not every such curve was filed as active; the % refers to the signal ratio)
Method in brief: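 Measured: fluorescence from cleaved LiveBLAzer substrate. System: p53RE-bla cells, 16 h compound treatment at 37 C, 2 h substrate step at room temperature.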

[12] = target: 5-hydroxytryptamine receptor 2A (Homo sapiens) (UniProt P28223); experiment: 5-hydroxytryptamine receptor 2A (HTR2A) small molecule antagonists, cell-based qHTS assay (AID 1963586); also: nearly all actives have a fitted effect of over 45% in size
Method in brief: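 CHO cells stably expressing human HTR2A were plated for 18 h at 37 C, then loaded with calcium dye for 1 h. Compounds were preincubated 5 min at room temperature before DOI (4 nM solution) was added. Kinetic fluorescence was read for 3 min.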

[13] = target: 5-hydroxytryptamine receptor 2A (Homo sapiens) (UniProt P28223); experiment: 5-hydroxytryptamine receptor 2A (HTR2A) small molecule agonists, cell-based qHTS assay (AID 1963587); also: nearly all actives have a fitted effect of over 30% in size
Method in brief: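 CHO cells stably expressing human HTR2A, plated 18 h, loaded with calcium dye 1 h at 37 C. Agonist mode: compounds added and intracellular calcium fluorescence recorded kinetically for 2 min at 1 sec intervals.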

[14] = target: Muscarinic acetylcholine receptor M1 (Homo sapiens) (UniProt P11229); experiment: Cholinergic receptor muscarinic 1 (CHRM1) small molecule antagonists, cell-based qHTS assay (AID 1963588); also: nearly all actives have a fitted effect of over 40% in size
Method in brief: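 Compounds were tested at 15 concentrations in three independent runs. Dye-loaded CHRM1-CHO cells were exposed 5 min at room temperature before stimulation by acetylcholine added at 50nM. Intracellular calcium was read kinetically on FDSS for 3 min.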

[15] = target: Muscarinic acetylcholine receptor M1 (Homo sapiens) (UniProt P11229); experiment: Cholinergic receptor muscarinic 1 (CHRM1) small molecule agonists, cell-based qHTS assay (AID 1963589); also: nearly all actives have a fitted effect of over 35% in size
Method in brief: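 Kinetic fluorescence (1 s intervals) of calcium-sensitive dye in human M1 CHO cells after compound addition; cells pre-incubated 18 h at 37 C/5% CO2 and dye-loaded 1 h.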

[16] = cAMP Responsive Elements (CRE) small molecule agonists, cell-based qHTS assay (AID 1963590)
Method in brief: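 Test agents in DMSO were incubated 3 h at 37 C/5% CO2 with CRE-bla HEK 293T cells seeded 18 h earlier; LiveBLAzer B/G FRET substrate was added and read after 2 h at room temperature.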

[17] = cAMP Responsive Elements (CRE) small molecule antagonists, cell-based qHTS assay (AID 1963591; active = well fitted inhibition curve with a large enough effect in the signal ratio in the repeat runs, not every such curve was filed as active; the % refers to the signal ratio)
Method in brief: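 Reporter line CRE-bla HEK 293T in dialyzed-FBS DMEM; cells preincubated 18 h, treated 3 h with compound plus NKH477 (0.25 uM final); LiveBLAzer FRET, 2 h RT.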

[18] = target: Beta-2 adrenergic receptor (Homo sapiens) (UniProt P07550); experiment: Adrenergic beta2 receptor (ADRB2) small molecule antagonists, cell-based qHTS assay (AID 1963592); also: series mostly up to about 92 µM; nearly all actives have a fitted effect of over 50% in size
Method in brief: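 Assay format: CHO-ADRB2 cells, 18-20hr seeding at 37C/5% CO2, then compound plus 1nM isoproterenol agonist mix for 0.5hr RT. Homogeneous time-resolved fluorescence cAMP detection after 1hr, expressed as 665/615 nm ratio.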

[19] = target: D(2) dopamine receptor (Homo sapiens) (UniProt P14416); experiment: Dopamine D2 receptor (DRD2) small molecule antagonists, cell-based qHTS assay (AID 1963595; active = well fitted inhibition curve with a large enough effect in the signal ratio in the repeat runs, with a control signal flat; the % refers to the signal ratio)
Method in brief: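 Antagonism was scored as restored cAMP in HEK293-DRD2 cells. These cells were stimulated with 200 nM NKH477 and 12 nM quinpirole for 30 min at room temperature, in the presence of 0.1 mM Ro20-1724.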

[20] = target: D(2) dopamine receptor (Homo sapiens) (UniProt P14416); experiment: Dopamine D2 receptor (DRD2) small molecule agonists, cell-based qHTS assay (AID 1963594); also: nearly all actives have a fitted effect of over 35% in size
Method in brief: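 HEK293 cells stably expressing human DRD2, pre-treated with PDE inhibitor Ro20-1724 (0.1 mM final) and compound 10 min at room temperature, then stimulated with NKH477 (200nM […]) for 30 min. cAMP read by HTRF (665/620 nm).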

Measured: Potency

Sequence of Muscarinic acetylcholine receptor M1 (Homo sapiens) (P11229 whole entry, looked up): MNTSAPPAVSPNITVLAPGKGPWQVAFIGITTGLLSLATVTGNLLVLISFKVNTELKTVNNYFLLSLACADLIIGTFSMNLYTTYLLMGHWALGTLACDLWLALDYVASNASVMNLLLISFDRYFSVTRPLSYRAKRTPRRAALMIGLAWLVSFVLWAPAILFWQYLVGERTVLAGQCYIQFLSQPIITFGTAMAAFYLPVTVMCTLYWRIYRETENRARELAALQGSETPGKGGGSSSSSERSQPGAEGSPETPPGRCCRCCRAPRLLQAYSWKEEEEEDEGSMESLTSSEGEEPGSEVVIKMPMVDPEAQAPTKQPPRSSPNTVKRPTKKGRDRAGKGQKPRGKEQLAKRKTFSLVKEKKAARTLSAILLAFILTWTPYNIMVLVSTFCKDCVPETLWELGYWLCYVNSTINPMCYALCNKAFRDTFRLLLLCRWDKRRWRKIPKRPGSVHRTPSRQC
Sequence of KiSS-1 receptor (Homo sapiens) (Q969F8 whole entry, looked up): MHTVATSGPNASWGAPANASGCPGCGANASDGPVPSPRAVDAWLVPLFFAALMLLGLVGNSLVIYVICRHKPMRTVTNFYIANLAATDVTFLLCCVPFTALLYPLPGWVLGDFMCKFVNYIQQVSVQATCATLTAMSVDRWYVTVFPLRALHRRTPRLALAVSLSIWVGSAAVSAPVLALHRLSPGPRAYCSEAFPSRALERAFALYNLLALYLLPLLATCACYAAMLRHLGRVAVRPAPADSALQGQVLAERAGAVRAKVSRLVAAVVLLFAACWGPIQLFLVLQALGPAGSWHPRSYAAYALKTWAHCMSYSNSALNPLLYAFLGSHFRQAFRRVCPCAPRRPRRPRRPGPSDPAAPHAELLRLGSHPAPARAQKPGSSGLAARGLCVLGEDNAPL
Sequence of D(2) dopamine receptor (Homo sapiens) (P14416 whole entry, looked up): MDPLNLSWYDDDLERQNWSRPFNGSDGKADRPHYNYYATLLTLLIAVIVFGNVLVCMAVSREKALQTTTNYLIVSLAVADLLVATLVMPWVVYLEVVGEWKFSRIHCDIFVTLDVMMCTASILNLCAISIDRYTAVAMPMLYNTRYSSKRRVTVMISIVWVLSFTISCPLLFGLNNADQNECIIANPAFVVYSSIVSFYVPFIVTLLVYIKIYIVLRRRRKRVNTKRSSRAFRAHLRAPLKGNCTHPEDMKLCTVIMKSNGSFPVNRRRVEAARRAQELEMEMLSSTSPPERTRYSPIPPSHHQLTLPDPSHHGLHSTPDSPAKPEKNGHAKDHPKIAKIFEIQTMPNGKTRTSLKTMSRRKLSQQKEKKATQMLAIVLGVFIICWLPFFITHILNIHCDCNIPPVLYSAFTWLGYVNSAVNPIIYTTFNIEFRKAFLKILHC
Sequence of Gonadotropin-releasing hormone receptor (Homo sapiens) (P30968 whole entry, looked up): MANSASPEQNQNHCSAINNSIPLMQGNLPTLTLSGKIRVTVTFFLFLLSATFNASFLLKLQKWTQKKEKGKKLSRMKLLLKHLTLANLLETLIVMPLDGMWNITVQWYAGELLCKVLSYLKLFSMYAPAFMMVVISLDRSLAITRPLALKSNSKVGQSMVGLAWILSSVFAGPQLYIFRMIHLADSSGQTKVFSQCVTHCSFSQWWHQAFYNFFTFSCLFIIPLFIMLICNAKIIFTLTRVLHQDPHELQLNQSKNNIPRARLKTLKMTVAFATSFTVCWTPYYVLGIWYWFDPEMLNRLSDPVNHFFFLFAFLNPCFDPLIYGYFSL
Sequence of Beta-2 adrenergic receptor (Homo sapiens) (P07550 whole entry, looked up): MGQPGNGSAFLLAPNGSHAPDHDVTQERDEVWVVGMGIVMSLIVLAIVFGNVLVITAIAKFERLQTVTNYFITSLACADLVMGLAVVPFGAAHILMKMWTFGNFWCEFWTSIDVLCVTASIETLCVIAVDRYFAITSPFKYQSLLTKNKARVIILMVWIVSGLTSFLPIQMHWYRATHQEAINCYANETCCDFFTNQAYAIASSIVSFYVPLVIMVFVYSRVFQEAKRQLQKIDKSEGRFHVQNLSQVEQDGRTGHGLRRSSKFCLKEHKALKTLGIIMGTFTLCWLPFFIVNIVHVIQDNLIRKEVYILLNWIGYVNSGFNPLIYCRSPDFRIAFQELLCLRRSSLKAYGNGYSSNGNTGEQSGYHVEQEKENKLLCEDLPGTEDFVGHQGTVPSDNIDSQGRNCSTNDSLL
Sequence of 5-hydroxytryptamine receptor 2A (Homo sapiens) (P28223 whole entry, looked up): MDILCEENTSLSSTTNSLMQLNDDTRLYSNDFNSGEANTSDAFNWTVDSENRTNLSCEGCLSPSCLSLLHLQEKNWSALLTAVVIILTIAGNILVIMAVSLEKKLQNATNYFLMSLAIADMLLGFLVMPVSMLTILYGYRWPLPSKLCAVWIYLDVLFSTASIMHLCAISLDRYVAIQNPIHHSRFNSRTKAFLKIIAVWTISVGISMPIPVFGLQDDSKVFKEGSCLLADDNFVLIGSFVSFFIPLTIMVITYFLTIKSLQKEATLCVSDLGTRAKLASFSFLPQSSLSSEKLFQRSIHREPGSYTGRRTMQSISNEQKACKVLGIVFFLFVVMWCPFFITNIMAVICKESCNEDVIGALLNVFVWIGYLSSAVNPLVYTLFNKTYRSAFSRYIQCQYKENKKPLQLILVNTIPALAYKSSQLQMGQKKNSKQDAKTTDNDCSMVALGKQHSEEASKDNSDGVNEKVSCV

O=C(O)c1ccccc1C(=O)O
inactive: [1] | [2] | [3] | [4] | [5] | [6] | [7] | [8] | [9] | [10] | [11] | [12] | [13] | [14] | [15] | [16] | [17] | [18] | [19]

Cc1ccc2c(n1)Oc1ccc(C(C)C(=O)OCC(=O)N(C)C)cc1C2 (stereo unspecified)
inactive: [1] | [2] | [3] | [4] | [5] | [6] | [7] | [8] | [9] | [10] | [11] | [12] | [13] | [14] | [15] | [16] | [17] | [18] | [20] | [19]

C=C(C)C(=O)O
inactive: [1] | [2] | [3] | [4] | [5] | [6] | [7] | [8] | [9] | [10] | [11] | [12] | [13] | [14] | [15] | [16] | [17] | [18] | [20] | [19]

O=[N+]([O-])c1cc(C(F)(F)F)ccc1Cl
inactive: [1] | [2] | [3] | [4] | [5] | [6] | [7] | [8] | [9] | [10] | [11] | [12] | [13] | [14] | [15] | [16] | [17] | [18] | [20] | [19]

C=CCNCC=C
inactive: [1] | [2] | [3] | [4] | [5] | [6] | [7] | [8] | [9] | [10] | [11] | [12] | [13] | [14] | [15] | [16] | [17] | [18] | [20] | [19]

CC(C)CCCCCCCOC(=O)CCCCC(=O)OCCCCCCCC(C)C
inactive: [1] | [2] | [3] | [4] | [5] | [6] | [7] | [8] | [9] | [10] | [11] | [12] | [13] | [14] | [15] | [16] | [17] | [18] | [20]

FC(F)(F)c1ccc(Cl)c(Cl)c1
inactive: [1] | [2] | [3] | [4] | [5] | [6] | [7] | [8] | [9] | [10] | [11] | [12] | [13] | [14] | [15] | [16] | [17] | [18] | [20] | [19]

CCCCCCCCCCCCCCCC(=O)O
inactive: [1] | [2] | [3] | [4] | [5] | [6] | [7] | [8] | [9] | [10] | [11] | [12] | [13] | [14] | [15] | [16] | [17] | [18] | [20] | [19]

CCCCC/C(C=O)=C\c1ccccc1
inactive: [1] | [2] | [3] | [4] | [5] | [6] | [7] | [8] | [9] | [10] | [11] | [12] | [13] | [14] | [15] | [16] | [17] | [18] | [20] | [19]

CCCCCCC(C)O (stereo unspecified)
inactive: [1] | [2] | [3] | [4] | [5] | [6] | [7] | [8] | [9] | [10] | [11] | [12] | [13] | [14] | [15] | [16] | [17] | [18] | [20] | [19]

Cc1ncc[nH]1
inactive: [1] | [2] | [3] | [4] | [5] | [6] | [7] | [8] | [9] | [10] | [11] | [12] | [13] | [14] | [15] | [16] | [17] | [18] | [20] | [19]

O=C(O)Cn1c(=O)n(Cc2ccc(Br)cc2F)c(=O)c2ccc(Cl)cc21
inactive: [1] | [2] | [3] | [4] | [5] | [6] | [7] | [8] | [9] | [10] | [11] | [12] | [13] | [14] | [15] | [16] | [17] | [18] | [20] | [19]

CC(=O)CCc1ccccc1
inactive: [1] | [2] | [3] | [4] | [5] | [6] | [7] | [8] | [9] | [10] | [11] | [12] | [13] | [14] | [15] | [16] | [17] | [18] | [19]

Nc1ccc(Cl)cc1Cl
inactive: [1] | [2] | [3] | [4] | [5] | [6] | [7] | [8] | [9] | [10] | [11] | [12] | [13] | [14] | [15] | [16] | [17] | [18] | [19]

CCCCC(CC)COC(=O)CS (stereo unspecified)
inactive: [1] | [2] | [3] | [4] | [5] | [6] | [7] | [8] | [9] | [10] | [11] | [12] | [13] | [14] | [15] | [16] | [17] | [18] | [20] | [19]
